The record followed here is PubChem BioAssay (EPA / NIEHS).

Experiment [1] can be described thus: CCTE_Shafer_MEA_dev_spike_duration_mean: CCTE's Neural Network Formation Assay for Mean Spike Duration, Shafer Lab (AID 2284051).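 As to AC50: potency for a decrease in mean network spike duration versus DMSO.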 In a few lines: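 Spontaneous activity was recorded on days 5, 7, 9 and 12 from rat cortical cultures grown on microelectrode arrays and dosed continuously from day 0, with media and compound renewed after the DIV 5 and 9 recordings. Network-spike duration was collapsed by area under the curve.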

A short description of experiment [2]: CCTE_Shafer_MEA_dev_network_spike_duration_std: CCTE's Neural Network Formation Assay for Standard Deviation of Network Spike Duration, Shafer Lab (AID 2284052).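 Also: hits are decreases in network spike duration SD versus DMSO vehicle.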 In a few lines:
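Network spike duration variability was collapsed across recordings on days 5, 7, 9 and 12 by trapezoidal area-under-curve and fitted downward against DMSO. Cultures were rat cortical neurons on PEI-coated MEA plates, dosed continuously from plating, refed with compound DIV 5/9.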

The nature of experiment [3]: CCTE_Shafer_MEA_dev_per_network_spike_spike_number_mean: CCTE's Neural Network Formation Assay for Mean Number of Spikes in a Network Spike, Shafer Lab (AID 2284053).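 As to AC50: fitted as decrease in spikes per network spike relative to DMSO.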 In a few lines: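 Mean spike count within each network spike, taken in a 0.05 s window at its peak, was recorded on days 5, 7, 9 and 12 and integrated as trapezoidal area under the curve. Rat cortical cultures on MEA plates received continuous compound from day 0, refreshed at medium changes on DIV 5 and 9.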

A short description of experiment [4]: CCTE_Shafer_MEA_dev_per_network_spike_spike_percent: CCTE's Neural Network Formation Assay for Percent of Spikes in a Network Spike, Shafer Lab (AID 2284054). The gist of the method: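 Primary rat cortical neurons on 16-electrode MEA wells (PEI-coated, laminin at plating), exposed from day 0 with renewal at DIV 5 and 9; spikes within 0.05 s of network-spike peaks over total spikes, AUC across days 5, 7, 9, 12.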

Experiment [5] can be described thus: CCTE_Shafer_MEA_acute_AB: CCTE's Alamar Blue Assay for Cytotoxicity in the Neural Acute Assay, Shafer Lab (AID 2284069; active = hit-call score of the fitted dose curve at least 0.9, where 1 is the maximum;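 also: active compounds lower the viability signal compared with DMSO wells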). In a few lines:
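Resazurin reduction (CellTiter Blue, 1:6 in fresh medium) read at ex 544/em 590 nm marks viability loss relative to DMSO. Cells: primary rat cortical neuron networks on microelectrode arrays, treated after baseline recording at 13 or 15 days in vitro.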

The nature of experiment [6]: CCTE_Shafer_MEA_dev_AB: CCTE's Alamar Blue Assay for Cytotoxicity in the Neural Network Formation Assay, Shafer Lab (AID 2284083; active = hit-call score of the fitted dose curve at least 0.9, where 1 is the maximum;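 also: resazurin reduction fluorescence as viability of cultured neurons; twelve days of exposure from plating with re-dosing on DIV 5 and 9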). In a few lines:
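Resazurin fluorescence, relative to DMSO, gauges viability after twelve days of exposure that began at plating of rat cortical neurons (1.5 x 10^5 cells/well, 48-well MEA); treatment renewed with full medium exchange on DIV 5 and 9.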

The nature of experiment [7]: CCTE_Shafer_MEA_acute_LDH: CCTE's Lactate Dehydrogenase Assay for Cytotoxicity in the Neural Acute Assay, Shafer Lab (AID 2284086; active = hit-call score of the fitted dose curve at least 0.9, where 1 is the maximum;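 also: active means LDH release rises above DMSO vehicle level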). The gist of the method:
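Released lactate dehydrogenase, read at 490 nm, indicated cytotoxicity after acute 40-min compound treatment of rat cortical neuron networks grown on 48-well MEA plates.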

Experiment [8] is described as follows: CCTE_Shafer_MEA_dev_mutual_information_norm: CCTE's Neural Network Formation Assay for Mutual Information Normalization, Shafer Lab (AID 2284091).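 As to AC50: mutual information between electrodes summarised as area under curve across four recording days; potency is for a decrease in mutual information relative to DMSO.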 The gist of the method:
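Rat cortical cultures, 48-well MEA, continuous exposure DIV 0–12 with full media/compound change DIV 5 and 9. Readout: inter-electrode mutual information, AxIS adaptive spike detection; AUC across DIV 5/7/9/12 recordings; DMSO baseline, negative fitting direction.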

A short description of experiment [9]: CCTE_Shafer_MEA_dev_correlation_coefficient_mean: CCTE's Neural Network Formation Assay for Mean Correlation Coefficient, Shafer Lab (AID 2284093).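 As to AC50: well mean pairwise spike train correlation integrated as AUC over recording days 5 to 12; potency fitted for loss of correlation relative to DMSO vehicle wells.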 The gist of the method:
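Primary rat cortical neurons on PEI-coated 48-well MEA plates (16 electrodes/well) were exposed from plating day 0 through DIV12, with compound renewed at DIV5 and 9. Pairwise spike correlations were averaged per well; trapezoidal AUC across DIV5, 7, 9, 12.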

Experiment [10] is described as follows: UKN2_HCS_IMR90_neural_migration: University of Konstanz (UKN) Leist Lab Neural Crest Cell Migration Assay in human induced IMR90 Pluripotent Stem Cells (UKN2) (AID 2284204). The note with it: actives raise or lower the signal. The gist of the method:
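iPSC-derived IMR90 neural crest cells on PLO/laminin/fibronectin were seeded around silicone stoppers; after stopper removal, migration in N2-S medium with EGF and FGF ran 24 h before 24 h chemical exposure. Calcein-AM/Hoechst high-content imaging; bidirectional fit versus DMSO.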

Experiment [11] can be described thus: IUF_NPC1b_proliferation_BrdU_72hr: Leibniz Research Institute for Environmental Medicine (IUF) 72-hour Neural Progenitor Cell Bromodeoxyuridine (BrdU) Proliferation Assay (NPC1b) (AID 2284207). In a few lines:
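hNPC spheres (primary, GW 16-19 fetal cortex), single sphere/well, EGF+FGF medium; 72 h compound, no renewal; BrdU pulse last 16 h; luminescent ELISA; activity vs DMSO baseline; growth-factor withdrawal as positive control.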

Experiment [12] in a line: IUF_NPC1a_proliferation_area_72hr: Leibniz Research Institute for Environmental Medicine (IUF) 72-hour Neural Progenitor Cell Proliferation Area Assay (NPC1a) (AID 2284208). In a few lines:
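Single 0.25–0.35 mm human fetal neural progenitor spheres in proliferation medium with EGF and FGF, exposed 72 h from plating without renewal at 37C, pH 7.2-7.6. Sphere area growth measured by automated phase-contrast imaging, relative to DMSO.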

Experiment [13] can be described thus: IUF_NPC1_viability_72hr: Viability Assessment at 72 hours in the Leibniz Research Institute for Environmental Medicine (IUF) Neural Progenitor Cell Proliferation Assay (NPC1) (AID 2284209). The gist of the method:
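Each well receives one 0.3 mm progenitor sphere from fetal brain cortex; test chemical is added at plating and left three days. Viability comes from alamar blue fluorescence, multiplexed with LDH and BrdU readouts in the same well.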

Experiment [14] in a line: CCTE_Mundy_HCI_Cortical_Synap_Neur_Matur_NeuriteSpotCountPerNeuriteLength: CCTE's Synaptogenesis and Neurite Maturation Assay in rat cortical cells for Neurite Spot Count per Neurite Length, Mundy Lab (AID 2284210). In a few lines: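 Rat primary cortical cultures, glia arrested with AraC at DIV 5, were dosed with media change at DIV 7 and fixed at DIV 12. Synaptophysin puncta per MAP2-labelled neurite length were quantified by high-content imaging versus DMSO.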

Experiment [15] can be described thus: CCTE_Mundy_HCI_Cortical_NOG_NeuriteCount: CCTE's Neurite Outgrowth Assay in rat cortical cells for Neurite Count, Mundy Lab (AID 2284212).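 Also: cells fixed about two days after chemical exposure began.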 In a few lines:
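Neurite number per cell from high-content imaging of betaIII-tubulin immunostaining, with Hoechst nuclear counterstain.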

Experiment [16] is described as follows: UKN5_HCS_SBAD2_cell_viability: Viability Assessment in the University of Konstanz (UKN) Leist Lab Neurite Outgrowth Assay in human iPSC-derived immature Dorsal Root Ganglia Neurons (UKN5) (AID 2284056). The gist of the method: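 iPSC-derived immature peripheral neurons (SBAD2) seeded on Matrigel with CHIR99021, SU5402 and DAPT, dosed 1 h later for 24 h. Viability from Hoechst H-33342 and calcein-AM live staining, high-content imaging; bidirectional fit versus DMSO.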

The nature of experiment [17]: UKN5_HCS_SBAD2_neurite_outgrowth: University of Konstanz (UKN) Leist Lab Neurite Outgrowth Assay in human iPSC-derived immature Dorsal Root Ganglia Neurons (UKN5) (AID 2284070). The note with it: actives raise or lower the signal. In a few lines: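 SBAD2 neurons, 24 h compound treatment, calcein-AM neurite area via HCS imaging; DMSO baseline, gain or loss of signal.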

The nature of experiment [18]: UKN4_HCS_LUHMES_neurite_outgrowth: University of Konstanz (UKN) Leist Lab Neurite Outgrowth Assay in human LUHMES cells (UKN4) (AID 2284206). The note with it: actives raise or lower the signal. In a few lines: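 2-day-differentiated LUHMES, 24 h cpd exposure, live calcein-AM + H-33342 stain, HCS fluorescence imaging of neurite area; DMSO = baseline, bidirectional fit.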

The test system of experiment [19] is DIO2 (gene 1734). In words: CCTE_GLTED_hDIO2: CCTE's human Deiodinase 2 (DIO2) Inhibition Assay, Great Lakes Toxicology and Ecology Division (GLTED) Lab (AID 2284050; active = hit-call score of the fitted dose curve at least 0.9, where 1 is the maximum). The gist of the method: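 In this cell-free test, chemicals are exposed to human deiodinase type 2 for 3 hours. Released iodide is determined spectrophotometrically via the Sandell-Kolthoff method, and signal loss relative to DMSO is fitted.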

Experiment [20] concerns DIO3 (gene 1735). In words: CCTE_GLTED_hDIO3: CCTE's human Deiodinase 3 (DIO3) Inhibition Assay, Great Lakes Toxicology and Ecology Division (GLTED) Lab (AID 2284055; active = hit-call score of the fitted dose curve at least 0.9, where 1 is the maximum). In a few lines:
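Enzyme activity is tracked as iodide release from substrate by recombinant human DIO3 over 3 h with chemical present. A second Sandell-Kolthoff step converts iodide to an absorbance signal, fitted relative to DMSO.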

Each structure is given as a SMILES string. Where “and” joins values, the source holds several entries; their conditions need not be identical. Equal entries are not always repeated. Inconclusive results are not listed. Where a structure was tested more than once in an assay, its records may differ in their call. Calls of active or inactive are those of the source. The calls were made as follows, unless noted: active = hit-call score of the fitted dose curve at least 0.9, where 1 is the maximum; inactive = score below 0.9.

As to `CC1(C)C(C=C(Cl)Cl)C1C(=O)OC(C#N)c1ccc(F)c(Oc2ccccc2)c1` (stereo unspecified), the AC50 was 5.46 µM (active) and 10.2 µM (active) and 8.39 µM (active) in [1]; 3.51 µM (active) and 3.76 µM (active) in experiment [2]; 3.15 µM (active) and 12.1 µM (active) and 11.9 µM (active) in experiment [3]; 1.72 µM (active) and 13.6 µM (active) and 4.24 µM (active) in [4]; 64.4 µM (active) in experiment [6]; 268 nM (active) and 6.41 µM (active) and 2.77 µM (active) in experiment [8]. Moreover, the AC50 in experiment [9] is 1.06 µM (active) and 8.22 µM (active) and 7.24 µM (active); in experiment [11], 8.05 µM (active); in experiment [14], 82.7 µM (active); in experiment [15] it was 77.2 µM (active). Further, the compound was classed as inactive in experiment [2], in experiment [5], in [6], in [7], in experiment [10] and in experiment [12]. Moreover, the outcome in experiment [13], in experiment [14] and in experiment [15] was inactive.
In the case of `O=C(O)CCCOc1ccc(Cl)cc1Cl`, the call in experiment [5] and in experiment [7] was inactive.
`N#CN`: the result in [5] and in experiment [7] was inactive.
Regarding `ClC1C(Cl)C(Cl)C(Cl)C(Cl)C1Cl` (stereo unspecified), the compound was called inactive in experiment [1], in [2], in experiment [3], in experiment [4], in experiment [16] and in experiment [17]. For the same compound, the call in experiment [6], in [7], in [8], in experiment [9], in experiment [10] and in experiment [18] was inactive.
Turning to `O=S(=O)(O)C(F)(F)C(F)(F)C(F)(F)C(F)(F)C(F)(F)C(F)(F)C(F)(F)C(F)(F)F`, the AC50 in experiment [19] is 95 µM (active) [middle of 4 runs]; in [1], 50 µM (active); in [3], 50 µM (active); in experiment [16] it was 770 µM (active); in experiment [17], 752 µM (active); in experiment [6], 50 µM (active). Also, the AC50 in experiment [8] is 25 µM (active); in experiment [9], 68.6 µM (active); in experiment [10], 114 µM (active); in experiment [18] it was 19.1 µM (active); in experiment [11], 12.6 µM (active). The outcome in [1], in experiment [2], in [3], in experiment [4], in [20] and in [5] was inactive. The result in [8], in [9], in experiment [10], in experiment [11], in [12] and in [13] was inactive. Moreover, the call in experiment [14] and in experiment [15] was inactive.
As for `C[C@H]1[C@H](c2ccc(Cl)cc2)SC(=O)N1C(=O)NC1CCCCC1`, in experiment [7], the call was inactive.
